High-throughput results: PubChem BioAssay, National Center for Advancing Translational Sciences (NCATS)
FMDV antiviral: antivirals against foot and mouth disease virus; AID 1159524; actives 1.2% (n = 410,000); FMDV antiviral cell-based qHTS; Potency, µM (titrated, usually from 57.9 µM), for inactives: top-dose activity change, negative = inhibition, usual class: inhibitors; calls by dose curve; tested in HEK293T cells; further: read-out not given here; nearly all actives have a fitted effect of over 45% in size
MARV entry inh: inhibitors of Marburg virus binding or cell entry | Marburg virus pseudotyped entry inhibition, cell reporter | Potency, µM (doses to about 37.8 µM), inactives show top-dose activity change, negative = inhibition, usual class: inhibitors | actives 1.8% (n = 300,000); calls by dose curve; tested in HEK293 cells
Vaccinia mCherry: inhibitors of vaccinia virus infection (mCherry reporter signal) | Vaccinia virus mCherry reporter infection, fluorescence | Potency, µM (top dose mostly 36.5 µM), inactives show at the highest dose activity change, negative = inhibition, most hits filed as inhibitors | actives 0.63% (n = 310,000) | AID 720579; calls by dose curve; tested in A549 cells; further: nearly all actives have a fitted effect of over 35% in size
Lassa entry inh: blocks Lassa virus binding to or entry into cells; Lassa virus pseudotype entry inhibition, cell reporter; Potency, µM (series often up to 37.9 µM), for inactives: top-dose activity change, negative = inhibition, usual class: inhibitors; actives 1.2% (n = 300,000); AID 540256; calls by dose curve; tested in HEK293 cells; further: nearly all actives have a fitted effect of over 50% in size
VACV Venus inh: inhibitors of vaccinia virus (Venus reporter) | Vaccinia virus Venus reporter expression, fluorescence | Potency, µM (titrated, usually from 36.5 µM), without a hit: at the highest dose activity change, negative = inhibition, most hits filed as inhibitors | actives 0.46% (n = 330,000); calls by dose curve; tested in A549 cells; further: nearly all actives have a fitted effect of over 30% in size
Sm TGR inh: S. mansoni TGR enzyme inhibition; Q962Y6; purified TGR, DTNB reduction, TNB absorbance 405 nm; Potency, µM (series often up to 114 µM), without a hit: top-dose activity change, negative = inhibition, actives largely listed as inhibitors; actives 3% (n = 360,000); AID 485364; active means well fitted inhibition curve with a large enough effect; inconclusive means small, poorly fitted or top-dose-only effect; inactive means no such curve, though single readings can be large or run the other way; further: nearly all actives have a fitted effect of over 60% in size
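First, TGR (20 nM dispensed) and NADPH were mixed with compound. Second, a 15 min room-temperature incubation followed. Third, further NADPH and then DTNB were added to start the reaction. Finally, TNB absorbance was monitored kinetically.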
Active calls of the source: *; i = inactive; ? = inconclusive; . = not tested or not shown; [ ] = another dose, or the depositor's remark. The list is not random: actives were taken first. Their share in the collection is about 5.4%. On the % scale 0 is the no-effect control and ±100 the full control effect; potency means the concentration at half of the fitted maximal effect.

SMILES	FMDV antiviral	MARV entry inh	Vaccinia mCherry	Lassa entry inh	VACV Venus inh	Sm TGR inh
COc1ccc(-c2nc(CS(=O)(=O)CC(=O)NC3CCCCC3C)c(C)o2)cc1 (stereo unspecified)	-12%	-4%[46.1 µM]	i	-16%[46.1 µM]	-5%	?
c1ccc(-c2ccc(SCc3cccnc3)nn2)nc1	28%	-16%[46.1 µM]	11µM*	11%	?	6%
CCC1CN(C(=O)Nc2ccccc2C(F)(F)F)c2ccccc2S1 (stereo unspecified)	-7%	.	-8%	0%[46.1 µM]	2%	-1%
O=C(C[n+]1cccc2cccc(O)c21)c1ccccc1	.	.	-1%	.	21%	.
COc1cccc(/C=C2\SC(=S)N(CCC(=O)NCCc3ccc(O)cc3)C2=O)c1	0%	?	11µM*	?	?	13%
CCN1C(=O)c2cccc3c(S(=O)(=O)NCc4cccnc4)ccc1c23	13%	?	.	-14%	-18%	-13%
Cc1nnc(N2CCN(c3ccccc3F)CC2)c2c1nnn2Cc1ccc(F)cc1	-30%	0%[46.1 µM]	-3%	0%[46.1 µM]	-12%	4%
O=C(c1cnn2c(C(F)(F)F)cc(-c3cccs3)nc12)N1CCN(C(c2ccccc2)c2ccccc2)CC1	-7%	13µM*	.	?	-8%	-13%
COc1ccc(-c2nc(CS(=O)CC(=O)NCc3ccc4c(c3)OCO4)c(C)o2)cc1OC (stereo unspecified)	5%	.	i[7.34 µM]	.	0%[7.34 µM]	40µM*
COc1ccc(C(C[N+](=O)[O-])C2(c3ccc(OC)c(OC)c3)C(=O)c3ccccc3C2=O)cc1 (stereo unspecified)	-87%	11µM*	11µM*	16µM*	?	0%
Cc1ccc(CCNC(=O)C2CCN(c3nnc(C)c4c(C)n(-c5ccccc5)nc34)CC2)cc1	-12%	.	-9%	29%[46.1 µM]	-2%	-1%
C#CCN(C[C@@H]1[C@@H](OC(=O)NC2CCCC2)[C@@H](OC(=O)NC2CCCC2)Cn2c(=O)ccc(=O)n21)S(=O)(=O)c1ccc(C)cc1	?	.	?	.	7.9µM*	.
CCOc1cc(/C=C2\C(=O)N(c3nc(-c4ccc(Br)cc4)cs3)N=C2c2ccccc2)ccc1O	5.6µM*	-3%[46.1 µM]	-3%	21%	4%	-17%
CCOc1ccc(CN(C(=O)c2cc(=O)c3cc(Cl)ccc3o2)C2CCS(=O)(=O)C2)cc1 (stereo unspecified)	-18%	-13%[46.1 µM]	6%	13%[46.1 µM]	-9%	6%
COc1ccc(NS(=O)(=O)c2cc(NC(=O)c3ccncc3)ccc2N2CCOCC2)cc1	73%	-20%	-9%	7%	-26%	-1%
CSc1nc(C)c(Oc2ccccc2)c(=O)n1C	2%	-4%	-7%	?	6%	-1%
CCCNC(=O)CCc1cc(C(C)(C)C)c(O)c(C(C)(C)C)c1	-14%	.	-18%	.	-17%	-12%
Cn1c(O)c(/C=C2\C=c3ccccc3=NC2=O)c(=O)n(C)c1=O	-14%	.	.	.	.	35µM*
O=C(C1=C[C@@H]2[C@H]3C(=O)N(c4cccc(Cl)c4)C(=O)[C@H]3[C@@H](C(=O)c3ccc(Cl)cc3)N2C=C1)c1ccccc1	-1%	6%	i	-15%	58%	22µM*
CCCOc1ccc(C(=O)c2ccccc2C(=O)OC2CCOC2=O)cc1OCCC (stereo unspecified)	13%	2%	?	5%	?	0%
CCOc1cc(OCC)cc(C(=O)Nc2cccc(-c3nc4ccccc4[nH]3)c2)c1	?	.	11µM*	?	11µM*	-5%
Cc1ccc(OCC(=O)Nc2nnc(SCc3cc(=O)n4cccc(C)c4n3)s2)cc1	-10%	.	-15%	2%[46.1 µM]	-13%	0%
C/C(=N\NS(=O)(=O)c1ccc(C)c([N+](=O)[O-])c1)c1cc2ccccc2o1	31%	-2%	.	9%	.	-3%
COc1ccccc1NC(=O)CN1C(=O)CC(c2ccc(C)c(C)c2)=Nc2ccccc21	9%	.	-10%	?	-6%	-2%
O=C(CN1CCOCC1)Nc1nc(-c2ccc(Cl)cc2)cs1	?	?	i	7.1µM*	-17%	-11%
SMILES	FMDV antiviral	MARV entry inh	Vaccinia mCherry	Lassa entry inh	VACV Venus inh	Sm TGR inh
O=c1cc(CSc2nnc3ccccn23)c2c(ccc3ccccc32)o1	-14%	?	-18%	12%	-7%	45µM*
COC(=O)c1ccc(C2/C(=C(/O)c3ccc(Cl)cc3)C(=O)C(=O)N2C2CCS(=O)(=O)C2)cc1 (stereo unspecified)	?	.	.	.	.	-2%
Cc1ccc(OCCCCn2c(CCNC(=O)C3CCCCC3)nc3ccccc32)cc1	.	.	-22%	.	-18%	.
CCOC(=O)C1=C(C)NC(C)=C(C(=O)OCCNC(=O)c2cccnc2)C1c1cccc([N+](=O)[O-])c1 (stereo unspecified)	-17%	?	-15%	-24%	-20%	-28%
Cc1cc(OCC(=O)Nc2ccc(N3CCN(C(=O)c4ccco4)CC3)cc2)cc(C)c1Cl	6.3µM*	-41%	?	-35%	?	0%
O=C(O)CSCC(=O)Nc1ccc(Cl)cc1C(F)(F)F	7%	14%[46.1 µM]	i	-8%[46.1 µM]	-1%	.
O=C(OCn1ncc(Cl)c(Cl)c1=O)c1ccc(F)cc1	.	-1%	.	.	.	7.1µM*
O=C1CC(Sc2cccs2)C(=O)N1c1ccccc1 (stereo unspecified)	28%	-10%[46.1 µM]	i[7.34 µM]	?	-8%[7.34 µM]	6.3µM*
Cc1ccc(-c2nc3ccc(NS(=O)(=O)c4ccccc4)cc3[nH]2)o1	.	-1%	-15%	-29%	-25%	35µM*
O=C(O)c1ccc(NC(=S)NC(=O)c2cccnc2)cc1	-13%	26%[46.1 µM]	i	25%[46.1 µM]	-10%	35µM*
COc1cccc(Cc2nc3ccccc3nc2SCC(=O)NCCc2ccccc2)c1	?	.	-3%	?	2%	1%
COC(=O)c1ccc(NC(=O)CSc2nc(=O)[nH]c3c2CCCC3)cc1	-14%	.	-5%[7.34 µM]	13%[46.1 µM]	-5%[7.34 µM]	-20%
N/C(=N\OC(=O)COc1ccccc1Cl)c1ccccn1	-10%	?	16%	7.3µM*	7%	-7%
O=C(CCN1CCc2ccccc2CC1)c1ccc2c(c1)OCCO2	1%	-51%	.	?	.	0.35µM*
O=C(/C=C/Nc1ccc(F)cc1F)c1ccco1	-83%	?	-24%	?	-21%	-5%
Cc1cc(C(F)(F)F)nc(SCc2ccc(C(=O)O)o2)n1	-15%	7%	-13%	2%	-6%	14µM*
Cc1ccc(/C=N/n2nnnc2N)cc1	40%	?	-2%	4%[46.1 µM]	-3%	.
CCN(CC)c1ccc(C(=O)NNC(=O)C2CCN(c3ncnc4sc(C)c(C)c34)CC2)cc1	11µM*	.	-15%	.	-24%	.
Nc1ccc2oc(-c3ccc4nc[nH]c4c3)nc2c1	-19%	?	.	16µM*	.	2%
CC(C)(C)C(=O)NC1CC(=O)N(c2ccc3c(c2)OCCO3)C1 (stereo unspecified)	-6%	.	-3%	20%[46.1 µM]	-4%	-7%
CCOc1ccc(C2=Nn3c(nnc3-c3ccccc3OC)SC2)cc1	-26%	0.29µM*	.	0.023µM*	.	6%
